Assay results published in PubChem BioAssay (NCATS).
Where “and” joins values, the source holds several entries; their conditions need not be identical. Equal entries are not always repeated. Records with an inconclusive call do not appear. Calls of active or inactive are those of the source. Unless noted, calls come from the whole dose curve; as a rule, active = well fitted curve in the direction sought with a large enough effect; inconclusive = small, poorly fitted or top-dose-only effect, or another doubt; inactive = no such curve, though single readings can be large; an effect the other way counts as inactive or inconclusive.

Key:
[1] = Cell Viability - BJ (AID 421; calls by dose curve;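 note: potency is the fitted concentration of half-maximal effect; cells exposed to compound for 40 hours at 37 °C before readout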); details: BJ fibroblast viability, qHTS
Summary of the method: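 Luminescent ATP signal (CellTiter-Glo, 20 min at room temperature) served as the read-out of viable BJ cells after 40 hours of compound treatment. Responses were scaled between DMSO and 100 uM tamoxifen, and AC50 values were obtained by Hill modeling.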

[2] = Cell Viability - HepG2 (AID 433; calls by dose curve;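 note: potency is the fitted concentration of half-maximal effect; potency for ATP loss meaning cytotoxicity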); details: qHTS
Summary of the method: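 Read-out is luciferase-based quantitation of cellular ATP as a measure of viable HepG2 cells after 40 h treatment at 37 °C. Signal decrease is scaled between DMSO-only and 100 uM tamoxifen controls, with AC50 fitted by the Hill equation.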

[3] = Cell Viability - MRC5 (AID 434; calls by dose curve;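 note: potency is the fitted concentration of half-maximal effect; cells exposed to compound for 40 hours at 37 °C; potency reflects cytotoxicity seen as loss of intracellular ATP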); details: MRC5 lung fibroblast viability, qHTS
Summary of the method: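 qHTS cytotoxicity in human lung fibroblast MRC5 cells; 40 hr treatment, 37 °C; cellular ATP by luciferase luminescence; DMSO = 0%, 100 uM tamoxifen = 100% inhibition; Hill-fit AC50.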

[4] = biological target: Mitogen-activated protein kinase 10 (Mus musculus) (UniProt Q61831); assay: JNK3 AlphaScreen Assay (AID 530; active = well fitted curve in either direction with a large enough effect, not every such curve was filed as active;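 note: kinase came from lysate of stimulated human HepG2 cells; signal reports phosphorylation of biotinylated GST-cJun 1-79 at Ser73 with 10 µM ATP; % is set by controls: 0 for no effect and ±100 for the full control effect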); details: JNK3 lysate, c-Jun phosphorylation; series mostly up to 57.1 µM
Summary of the method: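 Room-temperature AlphaScreen kinase assay; pre-activated HepG2 lysate as JNK3 source, biotin-GST-cJun(1-79) substrate, 10 uM ATP, compound 15 min preincubation.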

[5] = Cell Viability - NIH 3T3 (AID 541); details: NIH 3T3 cell viability, qHTS; at 92.2 µM (top of the series);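 note: plate controls were DMSO alone for no effect and tamoxifen positive control for full effect; nearly all actives have a fitted effect of over 25% in size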
Summary of the method: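 AC50 values reflect concentration-dependent loss of intracellular ATP in NIH 3T3 cells after 40 hr treatment in complete culture medium, quantified by luciferase-based luminescence.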

[6] = Cell Viability - HUV-EC-C (AID 542); details: HUV-EC-C endothelial cell viability, qHTS; series mostly up to 92.2 µM; note: nearly all actives have a fitted effect of over 35% in size; note: potency is the fitted concentration of half-maximal effect
Summary of the method: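 Decrease in cellular ATP, quantified by luciferase luminescence, reflects toxicity in normal human vascular endothelial HUV-EC-C cells given compound for 40 hr in complete culture medium. Values are AC50s from concentration-response curves.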

[7] = Cell Viability - Mesenchymal (AID 546); details: mesenchymal cells viability, qHTS; series mostly up to 91.7 µM;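 note: cells exposed to compound for 40 hours before reading; 0% = DMSO only and -100% = 100 µM tamoxifen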
Summary of the method: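 AC50 values reflect the drop in intracellular ATP in a human kidney mesenchymal line derived from normal glomeruli. Treatment lasts 40 hr at 37 °C in complete medium, and the signal comes from CellTiter-Glo luminescence.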

[8] = Cell Viability - Jurkat (AID 426;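 active = dose-dependent loss of cell ATP signal giving a full or clear fitted curve, ranked by lower potency value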;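 note: potency is the fitted concentration of half-maximal effect; cells exposed to compound for 40 hours at 37 °C before ATP read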); details: qHTS
Summary of the method: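 Seed 5000 Jurkat E6-1 cells/well; add compound; incubate 40 hr at 37 °C; add CellTiter-Glo; wait 20 min at room temperature; read luminescence. Fit concentration-response with Hill equation for AC50.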

[9] = Cell Viability - Hek293 (AID 427;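 active = compounds whose dose-response curve shows a full or clear partial loss of cell viability, called from curve shape rather than a numeric limit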;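 note: potency is the fitted concentration of half-maximal effect; cells exposed to compound for 40 hours at 37 °C before reading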); details: qHTS
Summary of the method: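 Luminescent ATP read-out (CellTiter-Glo, 20 min RT) after 40 hr compound exposure at 37 °C in complete medium. Signal normalized to DMSO (basal) and 100 uM tamoxifen (100% inhibition); concentration-response fitted with the standard Hill equation to give AC50.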

[10] = Cell Viability - SK-N-SH (AID 435; calls by dose curve;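 note: potency is the fitted concentration of half-maximal effect; compound exposure lasted 40 h at 37 °C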); details: SK-N-SH neuroblastoma cell viability qHTS
Summary of the method: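 Luminescent ATP signal served as the viability read-out after 40 hours of compound treatment of human neuroblastoma SK-N-SH cells. Concentration-response data, scaled between DMSO and 100 uM tamoxifen, gave AC50 values by standard Hill modeling.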

[11] = Cell Viability - N2a (AID 540); details: N2a mouse neuroblastoma cell viability; series mostly up to 92.2 µM;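 note: cells exposed to compound for 40 h at 37 °C; plate controls were DMSO alone for no effect and tamoxifen control for full effect; nearly all actives have a fitted effect of over 45% in size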
Summary of the method: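 First, 1500 N2a cells per well incubate 5 hr at 37 °C; next, compounds are added and incubated 40 hr at 37 °C; finally CellTiter-Glo is added and luminescence read after 20 min, with AC50 derived by Hill modeling.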

[12] = Cell Viability - H-4-II-E (AID 543); details: H-4-II-E rat hepatoma viability; series mostly up to 92.2 µM; note: nearly all actives have a fitted effect of over 35% in size; note: potency is the fitted concentration of half-maximal effect
Summary of the method: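 Here, cytotoxicity is measured in the rat hepatoma line H-4-II-E as loss of intracellular ATP after 40 hr compound treatment, detected by luciferase luminescence.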

[13] = Cell Viability - SH-SY5Y (AID 544); details: SH-SY5Y neuroblastoma cell viability; series mostly up to 92.2 µM;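 note: 0% = DMSO alone and -100% = 100 µM tamoxifen; nearly all actives have a fitted effect of over 55% in size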
Summary of the method: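 Cytotoxicity is scored as a concentration-dependent fall in intracellular ATP in human SH-SY5Y cells treated 40 hr in complete culture medium. Potency is expressed as AC50 from a Hill equation fit.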

[14] = Cell Viability - Renal Proximal Tubule (AID 545); details: renal proximal tubule cells viability; series mostly up to 91.7 µM;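 note: 0% = DMSO only and -100% = 100 µM tamoxifen; nearly all actives have a fitted effect of over 40% in size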
Summary of the method: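 Luminescent ATP signal (CellTiter-Glo) served as the viability read-out after 40 hr compound exposure of freshly isolated rat proximal tubule cells at 37 °C. Concentration-dependent ATP loss was fitted with the Hill equation to give AC50.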

[15] = AP1 Signaling Pathway (AID 357; active = well fitted curve in either direction with a large enough effect, not every such curve was filed as active;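 note: ME-180 reporter cells stimulated with EGF at its EC50 level; % is set by controls: 0 for no effect and ±100 for the full control effect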); details: ME-180 AP-1-bla reporter, EGF-induced, beta-lactamase ratio, 5 h; series mostly up to 17.2 µM
Summary of the method: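 In this screen, ME-180 cells in Opti-MEM with 0.5% dialyzed FBS received EC50 EGF and compound titrations for 5 h. AP-1 reporter beta-lactamase was detected via CCF4 ratio, giving AC50 for positive and negative modulators.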

[16] = biological target: Cytochrome P450 1A2 (Homo sapiens) (UniProt P05177); assay: p450-cyp1a2 (AID 410; calls by dose curve; note: potency is the fitted concentration of half-maximal effect;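 for activity change, negative = inhibition: -100% = full effect of reference inhibitor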); details: recombinant CYP1A2, luciferin-ME demethylation, luminescence; series mostly up to 57 µM
Cytochrome P450 1A2 (Homo sapiens), sequence (P05177 whole entry, looked up): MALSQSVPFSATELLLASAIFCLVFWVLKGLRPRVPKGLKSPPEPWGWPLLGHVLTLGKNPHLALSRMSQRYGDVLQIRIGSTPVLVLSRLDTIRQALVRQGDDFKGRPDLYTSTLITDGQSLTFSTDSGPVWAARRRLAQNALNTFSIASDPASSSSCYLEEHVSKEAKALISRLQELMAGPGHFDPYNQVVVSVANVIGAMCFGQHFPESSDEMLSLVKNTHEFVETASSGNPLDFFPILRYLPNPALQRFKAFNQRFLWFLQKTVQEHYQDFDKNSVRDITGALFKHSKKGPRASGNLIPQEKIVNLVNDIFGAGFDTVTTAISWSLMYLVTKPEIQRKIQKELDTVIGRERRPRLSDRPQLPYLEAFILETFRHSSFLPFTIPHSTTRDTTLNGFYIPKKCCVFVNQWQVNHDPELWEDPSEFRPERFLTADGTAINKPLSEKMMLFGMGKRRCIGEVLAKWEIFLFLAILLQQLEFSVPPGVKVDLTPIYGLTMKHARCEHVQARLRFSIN
Summary of the method: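 Inhibition was calculated relative to 57 uM furafylline (full inhibition). The reaction used human CYP1A2 at 20nM with Luciferin-ME at its Km, 100uM, driven by an NADPH-regenerating system for 60 min at room temperature.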

[17] = NFAT Signaling Pathway (AID 444; active = well fitted curve in either direction with a large enough effect, not every such curve was filed as active;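 note: carbachol stimulus at about its EC50 of 1 µM final; % is set by controls: 0 for no effect and ±100 for the full control effect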); details: Jurkat NFAT-bla M1, carbachol, beta-lactamase ratio, 5 h
Summary of the method: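 Read-out: CCF4 FRET ratio (460 nm/530 nm) after 1 h RT dye loading, used for %activity and AC50 from titration series. Cells: Jurkat NFAT-β-lactamase/M1 line, treated with compound plus 1 uM carbachol for 5 h, 37 °C.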

[18] = biological target: Glucocorticoid receptor (Homo sapiens) (UniProt P04150); assay: GR-GFP Redistribution (AID 450;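 active = compounds whose dose series gives a full or clear partial fitted curve of increased nuclear translocation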; note: potency is the fitted concentration of half-maximal effect); details: U2OS GR-GFP nuclear translocation, laser cytometry, 2 h
Glucocorticoid receptor (Homo sapiens), sequence (P04150 whole entry, looked up, the tested form may be a part): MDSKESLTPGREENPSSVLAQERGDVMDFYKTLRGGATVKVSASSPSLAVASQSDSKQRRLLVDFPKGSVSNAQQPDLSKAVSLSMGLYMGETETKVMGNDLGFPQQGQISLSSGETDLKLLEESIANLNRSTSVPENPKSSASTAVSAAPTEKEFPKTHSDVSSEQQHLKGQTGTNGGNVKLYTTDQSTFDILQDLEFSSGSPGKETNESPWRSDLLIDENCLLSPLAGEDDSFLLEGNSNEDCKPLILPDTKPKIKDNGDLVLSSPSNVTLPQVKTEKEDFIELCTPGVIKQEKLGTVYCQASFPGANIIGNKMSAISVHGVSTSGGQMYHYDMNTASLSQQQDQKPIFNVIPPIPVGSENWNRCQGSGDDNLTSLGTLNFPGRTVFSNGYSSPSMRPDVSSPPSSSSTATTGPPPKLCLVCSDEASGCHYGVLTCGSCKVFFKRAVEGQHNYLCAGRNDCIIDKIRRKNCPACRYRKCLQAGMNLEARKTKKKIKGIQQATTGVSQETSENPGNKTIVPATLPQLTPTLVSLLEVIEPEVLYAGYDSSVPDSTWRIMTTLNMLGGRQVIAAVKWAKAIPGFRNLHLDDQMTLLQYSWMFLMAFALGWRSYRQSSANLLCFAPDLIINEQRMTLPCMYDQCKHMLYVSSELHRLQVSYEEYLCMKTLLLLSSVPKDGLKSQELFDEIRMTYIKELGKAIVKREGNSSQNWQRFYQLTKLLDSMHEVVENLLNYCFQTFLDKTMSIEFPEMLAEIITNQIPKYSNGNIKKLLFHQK

[19] = Stat Signaling Pathway (AID 446; active = well fitted curve in either direction with a large enough effect, not every such curve was filed as active;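 note: ME-180 cervical cancer cells given 40 pM IL-6 alongside compound; SIE-controlled beta-lactamase reporter measured as 460/530 nm FRET emission ratio; % is set by controls: 0 for no effect and ±100 for the full control effect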); details: ME-180 SIE beta-lactamase reporter, IL-6 stimulated, 5 h; series mostly up to 17.2 µM
Summary of the method: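 ME-180 SIE-bla cells; overnight plating; cpd + IL-6 40 pM, 5 h, 37 C; LiveBLAzer 2.5 h RT; 460/530 nm emission ratio. Normalized to 300 pM IL-6 and 125 nM JAK inhibitor controls.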

[20] = biological target: Glucocorticoid receptor (Homo sapiens) (UniProt P04150); assay: GR-EFC Redistribution (AID 451; calls by dose curve; note: potency is the fitted concentration of half-maximal effect); details: CHO-K1 GR-EFC translocation, beta-gal luminescence, 2 h
Summary of the method: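 Translocation of GR-ED fusion to nuclear EA restores b-gal, read by luminescence after 1 h room-temperature detection. Engineered CHO-K1 biosensor cells, 1,000/well, exposed 2 h at 37 C to titrations up to 46 uM final.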

C[C@]12CCC(=O)C=C1CC[C@@H]1[C@@H]2CC[C@@]2(C)[C@H]1CC[C@]2(C)O
inactive: Potency [1] > 92 µM | Potency [2] > 92 µM | Potency [3] > 92 µM | outcome [4] | Potency [6] | outcome [7]
active: activity change, negative = cytotoxicity [5] -123%

CCC(C)(C)c1ccc(O)cc1
inactive: Potency [1] > 92 µM | Potency [8] > 92 µM | Potency [9] > 92 µM | Potency [2] > 92 µM | Potency [3] > 92 µM | Potency [10] > 92 µM | outcome [4] | outcome [11] | activity change, negative = cytotoxicity [5] -23.4% | Potency [6] | Potency [12] | Potency [13] | outcome [14] | outcome [7]

CCCCC/C=C\C/C=C\C/C=C\C/C=C\CCCC(=O)NCC(=O)O
inactive: outcome [15] | Potency [16] | activity change, negative = inhibition ([17]; at 38 µM (top of the series)) -2.7% | Potency [18] > 46 µM | outcome [4]

COc1ccc2c(c1)C13CCCC[C@@H]1C(C2)N(C)CC3 (stereo not given in full)
inactive: outcome [15] | activity change, negative = inhibition ([17]; at 17.2 µM (top of the series)) -1.88% | outcome [19] | Potency [18] > 20.6 µM | Potency [20] > 20.6 µM | outcome [4]

C[C@]12CCC(=O)C=C1CC[C@@H]1[C@@H]2CC[C@]2(C)C(=O)CC[C@@H]12
active: Potency [9] 36.7 µM | activity change, negative = cytotoxicity [5] -137% and -117% | Potency [12] 25.1 µM
inactive: outcome [15] | Potency [1] > 92 µM | Potency [8] > 92 µM | Potency [2] > 92 µM | Potency [3] > 92 µM | Potency [10] > 92 µM | activity change, negative = inhibition ([17]; at 17.2 µM (top of the series)) 7.44% | outcome [19] | outcome [4] | outcome [11] | Potency [6] | Potency [13] | outcome [14] | outcome [7]

CC(C)N(CCC(C(N)=O)(c1ccccc1)c1ccccn1)C(C)C (stereo not given)
inactive: outcome [15] | outcome [19]

NCCc1ccc(O)cc1
active: activity change, negative = cytotoxicity [5] -149%
inactive: outcome [15] | Potency [16] | Potency [1] > 92 µM | Potency [8] > 92 µM | Potency [9] > 92 µM | Potency [2] > 92 µM | Potency [3] > 92 µM | Potency [10] > 92 µM | activity change, negative = inhibition ([17]; at 38 µM (top of the series)) 5.43% | Potency [18] > 46 µM | Potency [20] > 46 µM | outcome [4] | outcome [11] | Potency [6] | Potency [12] | Potency [13] | outcome [14] | outcome [7]

COc1cc(OC)c(OC)cc1C=O
inactive: Potency [1] > 92 µM | Potency [8] > 92 µM | Potency [9] > 92 µM | Potency [2] > 92 µM | Potency [3] > 92 µM | Potency [10] > 92 µM | outcome [11] | activity change, negative = cytotoxicity [5] 6.21% | Potency [6] | Potency [12] | Potency [13] | outcome [14] | outcome [7]

COC(=O)C(c1ccccc1)C1CCCCN1 (stereo not given)
inactive: Potency [1] > 92 µM | Potency [8] > 92 µM | Potency [9] > 92 µM | Potency [2] > 92 µM | Potency [3] > 92 µM | Potency [10] > 92 µM | outcome [4] | outcome [11] | activity change, negative = cytotoxicity [5] -13.4% | Potency [6] | Potency [12] | Potency [13] | outcome [14] | outcome [7]

Clc1ccc(C(c2ccc(Cl)cc2)C(Cl)(Cl)Cl)cc1
inactive: Potency [1] > 92 µM | Potency [2] > 92 µM | Potency [3] > 92 µM | activity change, negative = cytotoxicity [5] -24.2% | Potency [13] | outcome [14]
active: Potency [6] 50.1 µM

CCC1(CC)C(=O)C=CNC1=O
inactive: outcome [15] | Potency [16] | activity change, negative = inhibition ([17]; at 17.2 µM (top of the series)) -4.7% | outcome [19] | Potency [18] > 20.6 µM | Potency [20] > 20.6 µM | outcome [4]

C#C[C@]1(O)CC[C@H]2[C@@H]3CCC4=CC(=O)CC[C@]4(C)[C@H]3CC[C@@]21C
inactive: outcome [15] | activity change, negative = inhibition ([17]; at 17.2 µM (top of the series)) 2.09% | outcome [19]
active: Potency [18] 0.338 µM

COP(=S)(OC)Oc1ccc(SC)c(C)c1
inactive: Potency [1] > 92 µM | Potency [8] > 92 µM | Potency [9] > 92 µM | Potency [2] > 92 µM | Potency [3] > 92 µM | Potency [10] > 92 µM | outcome [11] | activity change, negative = cytotoxicity [5] -11.1% | Potency [6] | Potency [12] | Potency [13] | outcome [14] | outcome [7]

Nc1ccccc1
inactive: Potency [1] > 92 µM | Potency [8] > 92 µM | Potency [9] > 92 µM | Potency [2] > 92 µM | Potency [3] > 92 µM | Potency [10] > 92 µM | outcome [4] | outcome [11] | activity change, negative = cytotoxicity [5] -16.9% | Potency [6] | Potency [12] | Potency [13] | outcome [14] | outcome [7]

Nc1ccccc1C(=O)O
inactive: Potency [1] > 92 µM | Potency [8] > 92 µM | Potency [9] > 92 µM | Potency [2] > 92 µM | Potency [3] > 92 µM | Potency [10] > 92 µM | outcome [4] | outcome [11] | activity change, negative = cytotoxicity [5] -17.8% | Potency [6] | Potency [12] | Potency [13] | outcome [14] | outcome [7]

CNC(C)(C)Cc1ccccc1
inactive: outcome [15] | Potency [16] | activity change, negative = inhibition ([17]; at 17.2 µM (top of the series)) -3.4% | outcome [19] | Potency [18] > 20.6 µM | Potency [20] > 20.6 µM | outcome [4]

O=c1oc2ccccc2c(O)c1Cc1c(O)c2ccccc2oc1=O
active: Potency [16] 12.6 µM
inactive: activity change, negative = inhibition ([17]; at 17.2 µM (top of the series)) -5.31%
